The text below walks through data of PubChem BioAssay (Tox21).

Assay [1] can be described thus: qHTS RealTime-Glo MT Cell Viability Assay in HEK293 cells - 0 hour (AID 1224880). Further: top concentration of the series differs between compounds; nearly all actives have a fitted effect of over 45% in size. Put shortly:
(§1)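 qHTS format; HEK293 cells with NanoLuc/prosubstrate reagent, 37 C/5% CO2 for 5 h pre-dosing; compounds 23 nL in DMSO; luminescence at each time point reflects viable cells.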
On the technique in general: In qHTS, concentration-response curves come from the screen itself.

Assay [2] in a line: A CellTox Green Cytotoxicity Assay to monitor cytotoxicity in HEK293 cells - 32 hour (AID 1224881). Further: nearly all actives have a fitted effect of over 40% in size. Further: potency means the concentration at half of the fitted maximal effect. Put shortly: (§2)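 Each value comes from one timepoint of a single continuous run in which HEK293 cells with CellTox Green were exposed to compound for up to 40 h at 37 C, dye fluorescence rising with cell death.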
Assay [3] can be described thus: A CellTox Green Cytotoxicity Assay to monitor cytotoxicity in HepG2 cells - 0 hour (AID 1224882). Further: nearly all actives have a fitted effect of over 35% in size. Further: potency means the concentration at half of the fitted maximal effect. The gist of the method:
(§3)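 Continuous culture of HepG2 cells with a membrane-impermeant DNA dye; rising fluorescence marks dead cells. Compound exposure lasted up to 40 h at 37 C, with reads every 8 h from 0 h.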

The nature of assay [4]: A CellTox Green Cytotoxicity Assay to monitor cytotoxicity in HEK293 cells - 8 hour (AID 1224884). Further: nearly all actives have a fitted effect of over 35% in size. Further: potency means the concentration at half of the fitted maximal effect. The gist of the method: as §2
Assay [5] is described as follows: qHTS RealTime-Glo MT Cell Viability Assay in HepG2 cells - 16 hour (AID 1224885). Further: nearly all actives have a fitted effect of over 50% in size. The gist of the method: (§4)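 Viability was tracked continuously by NanoLuc luminescence from prosubstrate reduced by living HepG2 cells, at successive time points over 40 h of compound exposure. Cells with reagent were preincubated 5 h at 37 °C before compound addition.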
A short description of assay [6]: qHTS RealTime-Glo MT Cell Viability Assay in HEK293 cells - 24 hour (AID 1224886). Further: top concentration of the series differs between compounds; nearly all actives have a fitted effect of over 50% in size. The gist of the method:
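Viability tracked continuously by luminescence as live cells reduce a prosubstrate for NanoLuc; HEK293 cells preincubated 5 h, compound-treated at 37 C, and read at 0, 8, 16, 24, 32 and 40 h.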

The nature of assay [7]: A CellTox Green Cytotoxicity Assay to monitor cytotoxicity in HEK293 cells - 16 hour (AID 1224888). Further: nearly all actives have a fitted effect of over 35% in size. Further: potency means the concentration at half of the fitted maximal effect. Put shortly: as §2
Assay [8] can be described thus: qHTS RealTime-Glo MT Cell Viability Assay in HepG2 cells - 0 hour (AID 1224889). Further: nearly all actives have a fitted effect of over 50% in size. The gist of the method:
as §4

Assay [9] is described as follows: A CellTox Green Cytotoxicity Assay to monitor cytotoxicity in HepG2 cells - 32 hour (AID 1224883). Further: nearly all actives have a fitted effect of over 50% in size. Further: potency means the concentration at half of the fitted maximal effect. The gist of the method: as §3
Assay [10] can be described thus: qHTS RealTime-Glo MT Cell Viability Assay in HEK293 cells - 8 hour (AID 1224887). Put shortly:
as §1

Each structure is given as a SMILES string. Unmarked numbers belong to inactive results. Inconclusive results are not listed. The source made the active and inactive calls. The call rests on the fitted dose curve; in most records, active means well fitted curve in the direction sought with a large enough effect in the repeat runs; inconclusive means weak or mixed curves; inactive means no such curve, though single readings can be large; an effect the other way counts as inactive or inconclusive.

For the compound `CCN(CC)C(=O)N(CC)CC`, the outcome in assay [1] and in assay [5] was inactive. Also, the Potency result in [2], in [3], in assay [4], in assay [6], in [7] and in assay [8] was “inactive” each time.

As to `O=[N+]([O-])c1nccn1CO[C@@H](CO)[C@H](O)CO`, the compound was called inactive in assay [1] and in [5]. Further, the Potency entry in [2], in [9], in [4], in assay [6], in [10] and in [7] was “inactive” in each case. In addition, in assay [8], the Potency entry is “inactive”.

Consider `OCc1c2ccccc2cc2ccccc12`, for which the call in assay [1] and in [5] was inactive. Moreover, the Potency result in [2], in [3], in assay [4], in [7] and in assay [8] was “inactive” in each case.

With `OCc1ccccc1O`, the outcome in [1] and in [5] was inactive. Further, the Potency entry in assay [2], in assay [9], in [4], in assay [6], in [10] and in [7] was “inactive” in each case. Further, the Potency entry in assay [8] was “inactive”.

`CCCCCCCCc1ccc(S(=O)(=O)O)cc1`: the result in assay [1] and in assay [5] was inactive. The Potency in assay [2] was 54.5 µM (active). The Potency result in assay [3], in [4], in assay [6], in assay [10] and in [8] was “inactive” each time.

As to `O=C(O[C@@H](C(=O)O)[C@@H](OC(=O)c1ccccc1)C(=O)O)c1ccccc1`, the result in assay [1] and in assay [5] was inactive. For the same compound, the Potency result in assay [2], in assay [3], in assay [4], in assay [6], in assay [10] and in assay [7] was “inactive” each time. For the same compound, the Potency result in assay [8] is “inactive”.

For `Cc1ccc([N+](=O)[O-])cc1Cl`, the compound was called inactive in [1] and in assay [5]. Moreover, the Potency entry in [2], in assay [9], in assay [4], in assay [6], in assay [10] and in assay [7] was “inactive” each time. Further, the Potency result in assay [8] is “inactive”.

Regarding `CCNCCO`, the compound was classed as inactive in assay [1] and in [5]. In addition, the Potency result in assay [2], in [3], in [4], in assay [6], in assay [7] and in assay [8] was “inactive” in each case.

Take `O=C1CCC(C2CCCCC2)CC1`: the compound was called inactive in [1] and in [5]. The figures for the Potency in [2], in assay [3] and in [7] were 43.6 µM (active), 38.9 µM (active) and 43.6 µM (active), respectively. Moreover, the Potency result in assay [8] was “inactive”.

For `CCOC(=O)[C@H](CCc1ccccc1)N[C@@H](C)C(=O)N1Cc2cc(OC)c(OC)cc2C[C@H]1C(=O)O`, the call in assay [1] and in assay [5] was inactive. Besides, the Potency result in assay [2], in assay [9], in assay [4], in [6], in assay [10] and in [7] was “inactive” in each case. The Potency entry in assay [8] is “inactive”.

As to `CCOC(=O)c1cc(=O)c2c(OCC(COc3cccc4oc(C(=O)OCC)cc(=O)c34)OC(=O)[C@@H](N)CCCCN)cccc2o1`, the compound was called inactive in assay [1] and in assay [5]. The Potency result in assay [2], in [9], in assay [4], in assay [6], in assay [10] and in assay [7] was “inactive” each time. In addition, the Potency result in assay [8] is “inactive”.

In the case of `CN1CCN(C2=Nc3ccccc3Oc3ccc(Cl)cc32)CC1`, the compound was classed as inactive in assay [1] and in assay [5]. The Potency entry in [2], in [3], in [6], in [10], in assay [7] and in [8] was “inactive” throughout.

In the case of `CC1(O)CSC(C)(O)CS1` (stereo not drawn), the call in assay [1] and in [5] was inactive. The Potency result in assay [2], in assay [9], in [4], in [6], in assay [7] and in assay [8] was “inactive” each time.

For the compound `CC(C)c1ccccc1`, the result in assay [1] and in assay [5] was inactive. For the same compound, the Potency result in assay [2], in [3], in assay [4], in assay [6], in [10] and in assay [7] was “inactive” throughout. Also, in assay [8], the Potency entry was “inactive”.

Take `OCCN(CCO)c1ccccc1`: the call in assay [1] and in assay [5] was inactive. Also, the Potency entry in assay [2], in assay [3], in assay [6], in assay [10], in [7] and in [8] was “inactive” in each case.

For the compound `COc1nc(C)nc(NC(=O)NS(=O)(=O)c2ccccc2OCCCl)n1`, the call in [1] and in [5] was inactive. Also, the Potency entry in assay [2], in assay [3], in [4], in [6], in assay [10] and in [7] was “inactive” each time. Also, in assay [8], the Potency result was “inactive”.

With `Cc1ccc(C=O)s1`, the call in [1] and in assay [5] was inactive. Moreover, the Potency was 43.6 µM (active) in [2], 38.9 µM (active) in assay [9], 43.6 µM (active) in [4] and 38.9 µM (active) in [7]. The Potency result in assay [6], in [10] and in assay [8] was “inactive” throughout.

As for `C=CCc1cc(OC)c(O)c(C(=O)NCCO)c1`, the outcome in assay [1] and in [5] was inactive. Besides, the Potency entry in [2], in assay [3], in [4], in assay [6], in assay [7] and in assay [8] was “inactive” each time.

With `Cc1ccccc1C(=O)Nc1ccc(C(=O)N2CCCC(O)c3cc(Cl)ccc32)c(C)c1` (stereo not drawn), the compound was classed as inactive in assay [1] and in assay [5]. For the same compound, the Potency result in assay [2], in assay [3], in [4], in assay [7] and in assay [8] was “inactive” in each case.

In the case of `CC(Oc1c(Cl)cccc1Cl)C1=NCCN1` (stereo not drawn), the compound was called inactive in assay [1] and in assay [5]. In addition, the Potency result in assay [2], in [9], in [4], in [6], in assay [10] and in assay [7] was “inactive” in each case. The Potency entry in assay [8] was “inactive”.

As to `CCOc1ccc(NC(N)=O)cc1`, the compound was called inactive in assay [1] and in assay [5]. Also, the Potency result in assay [2], in assay [9], in [4], in assay [6], in [10] and in [7] was “inactive” throughout. Besides, in assay [8], the Potency result was “inactive”.

In the case of `CCOc1ccc2nc(N)sc2c1`, the call in assay [1] and in assay [5] was inactive. Further, the Potency result in assay [2], in assay [3], in assay [4], in assay [6], in assay [10] and in assay [7] was “inactive” each time. In assay [8], the Potency entry was “inactive”.

Take `CCCNC(C)(C)COC(=O)c1ccccc1`: the outcome in assay [1] and in [5] was inactive. Further, the Potency result in assay [2], in [3], in assay [6], in assay [7] and in [8] was “inactive” each time.

With `Clc1cccc(-c2cc(Cl)cc(Cl)c2)c1`, the call in [1] and in [5] was inactive. In addition, the Potency in assay [2] is 42.1 µM (active). The Potency result in assay [3], in assay [6], in assay [10] and in assay [8] was “inactive” throughout.
